Growth inhibition data for ten compounds are collected here from PubChem BioAssay (NCI).

Test [1] is described as follows: NCI Yeast Anticancer Drug Screen. Data for the rad50 strain (AID 155).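 Further: 0% = growth of vehicle-only cultures of the same strain.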 The following applies: S. cerevisiae rad50 strain growth inhibition, hits give high values. Put shortly: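 Genetically altered yeast (DNA repair pathway); compound treatment; growth inhibition vs vehicle ctrl.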
A short description of test [2]: NCI Yeast Anticancer Drug Screen. Data for the mec2-1 strain (AID 157). The following applies: S. cerevisiae mec2-1 strain, hits give high values. Put shortly: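 Cells of the genetically defined mec2-1 yeast strain are incubated with test compound. Inhibition of growth is calculated against vehicle-treated controls.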
A short description of test [3]: NCI Yeast Anticancer Drug Screen. Data for the sgs1 mgt1 strain (AID 161).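 Further: 0% = growth of cultures given vehicle only.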 As to conditions: S. cerevisiae sgs1 mgt1 strain, hits give high values. The essentials: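 Inhibition of yeast growth, normalised to vehicle-treated controls, is reported for a strain bearing genetic alterations in DNA damage repair.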
Test [4] in a line: NCI Yeast Anticancer Drug Screen. Data for the cln2 rad14 strain (AID 165).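 Further: 0% = growth equal to vehicle treated cultures.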 As to conditions: S. cerevisiae cln2 rad14 strain, hits give high values. Put shortly: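 The screen exposed genetically defined yeast (cln2 rad14) to test compounds and scored growth inhibition relative to vehicle-treated controls.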
Test [5] can be described thus: NCI Yeast Anticancer Drug Screen. Data for the bub3 strain (AID 167). The following applies: S. cerevisiae bub3 mutant strain, hits give high values. The essentials:
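Yeast carrying a defined mutation is treated with each compound, and growth is compared with that of vehicle-exposed cells to give inhibition.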

Test [6] in a line: NCI Yeast Anticancer Drug Screen. Data for the mlh1 rad18 strain (AID 175). As to conditions: S. cerevisiae mlh1 rad18 strain growth inhibition, hits give high values. Put shortly: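 Compound-treated yeast growth, normalised to vehicle controls. Strain bears defined DNA repair mutations.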
Where [7] appears, read: at 5.0 µM (retest, dose inferred, filed as 0.5).
The mark [8] stands for this setting: at 50.0 µM (retest, dose inferred, filed as 5.0).

Each structure is given as a SMILES string. Compounds without any hit were thinned out: in the full panel of roughly 79,000, 15% have a hit. Unmarked numbers belong to inactive results. The source made the active and inactive calls. No stated cut-off is given here; in the data, active means growth inhibition above about 70%; inactive means the rest.

Turning to `O=C(Oc1ccccc1)C1CCCCC1C(=O)Oc1ccccc1` (stereo not given), the growth inhibition in test [1] (setting [7]) was -16%; in test [1] (setting [8]), -12%; in test [1] (at 50.0 µM), 39.2%; in test [2] (setting [7]), -19%; in test [2] (setting [8]) it was 10%; in test [2] (at 50.0 µM), 26.4%. Moreover, the growth inhibition in test [3] (setting [7]) was -3%; in test [3] (setting [8]), 5%; in test [3] (at 50.0 µM), 30.4%; in test [4] (setting [7]), 10%; in test [4] (setting [8]), 33%; in test [4] (at 50.0 µM), -2.35%. Further, the growth inhibition in test [5] (setting [7]) was -9%; in test [5] (setting [8]), -5%; in test [5] (at 50.0 µM), -4.5%; in test [6] (setting [7]), -11%; in test [6] (setting [8]), -6%; in test [6] (at 50.0 µM) it was 31.8%.
On to `CCCSc1n[nH]c(=S)s1`, for which the growth inhibition in test [1] (setting [7]) was -3%; in test [1] (setting [8]) it was 5%; in test [1] (at 50.0 µM), 27%; in test [2] (setting [7]), 2%; in test [2] (setting [8]), 30%; in test [2] (at 50.0 µM), 53%. For the same compound, the growth inhibition was -1% in test [3] (setting [7]); 46% in test [3] (setting [8]); 73.1% (active) in test [3] (at 50.0 µM); -10% in test [4] (setting [7]); 29% in test [4] (setting [8]); 32.6% in test [4] (at 50.0 µM). In addition, the growth inhibition is -6% in test [5] (setting [7]); 13% in test [5] (setting [8]); 52% in test [5] (at 50.0 µM); -1% in test [6] (setting [7]); 15% in test [6] (setting [8]); 41.7% in test [6] (at 50.0 µM).
Consider `O=C1OC(c2ccccc2)=N/C1=C\c1ccc(Oc2ccc(Cl)c(Cl)c2)cc1`, for which the growth inhibition in test [1] (setting [7]) was 8%; in test [1] (setting [8]), 8%; in test [1] (at 50.0 µM) it was 69.4%; in test [2] (setting [7]), 14%; in test [2] (setting [8]), 14%; in test [2] (at 50.0 µM), 61.5%. In addition, the growth inhibition in test [3] (setting [7]) is 0%; in test [3] (setting [8]), 0%; in test [3] (at 50.0 µM) it was 74.8% (active); in test [4] (setting [7]) it was -2%; in test [4] (setting [8]) it was -2%; in test [4] (at 50.0 µM), 46%. The growth inhibition is -1% in test [5] (setting [7]); -1% in test [5] (setting [8]); 69.7% in test [5] (at 50.0 µM); -4% in test [6] (setting [7]); -4% in test [6] (setting [8]); 52.4% in test [6] (at 50.0 µM).
Take `CCc1cccc(CC)c1NC(=O)C(C#N)C1=C(Cl)C(=O)c2ccccc2C1=O` (stereo not given): the growth inhibition was 63% in test [1] (setting [7]); 97% (active) in test [1] (setting [8]); 89.8% (active) in test [1] (at 50.0 µM); 92% (active) in test [2] (setting [7]); 98% (active) in test [2] (setting [8]); 93.5% (active) in test [2] (at 50.0 µM). For the same compound, the growth inhibition in test [3] (setting [7]) is 73% (active); in test [3] (setting [8]), 99% (active); in test [3] (at 50.0 µM) it was 90% (active); in test [4] (setting [7]) it was 36%; in test [4] (setting [8]), 99% (active); in test [4] (at 50.0 µM), 91.3% (active). Also, the growth inhibition in test [5] (setting [7]) was 67%; in test [5] (setting [8]), 99% (active); in test [5] (at 50.0 µM) it was 92.1% (active); in test [6] (setting [7]), 75% (active); in test [6] (setting [8]) it was 96% (active); in test [6] (at 50.0 µM), 90.5% (active).
For `CCCCN(CCCC)CC(O)c1ccc2cc(Cl)c3ccccc3c2c1` (stereo not given), the growth inhibition is 53% in test [1] (setting [7]); 99% (active) in test [1] (setting [8]); 99.6% (active) in test [1] (at 50.0 µM); 40% in test [2] (setting [7]); 100% (active) in test [2] (setting [8]); 99.7% (active) in test [2] (at 50.0 µM). Besides, the growth inhibition in test [3] (setting [7]) is 85% (active); in test [3] (setting [8]), 100% (active); in test [3] (at 50.0 µM), 99.5% (active); in test [4] (setting [7]), 41%; in test [4] (setting [8]), 99% (active); in test [4] (at 50.0 µM), 99.4% (active). In addition, the growth inhibition was 57% in test [5] (setting [7]); 99% (active) in test [5] (setting [8]); 92.2% (active) in test [5] (at 50.0 µM); 63% in test [6] (setting [7]); 100% (active) in test [6] (setting [8]); 99.4% (active) in test [6] (at 50.0 µM).
On to `CN1CCN(C2=C(Cl)C3(OCCS3)C(F)(F)C2(F)F)CC1` (stereo not given), for which the growth inhibition is -1% in test [1] (setting [7]); -42% in test [1] (setting [8]); 34.1% in test [1] (at 50.0 µM); 26% in test [2] (setting [7]); 53% in test [2] (setting [8]); 34.2% in test [2] (at 50.0 µM). The growth inhibition in test [3] (setting [7]) is 15%; in test [3] (setting [8]), 58%; in test [3] (at 50.0 µM), 53.7%; in test [4] (setting [7]), 1%; in test [4] (setting [8]), 29%; in test [4] (at 50.0 µM), 49.2%. Further, the growth inhibition in test [5] (setting [7]) is 5%; in test [5] (setting [8]), 22%; in test [5] (at 50.0 µM) it was 39.9%; in test [6] (setting [7]), 20%; in test [6] (setting [8]), 68%; in test [6] (at 50.0 µM) it was 48.1%.
For the compound `CCOc1ccccc1/C=C1\NC(=O)N(/C=C2\C(=O)Oc3ccccc3C2=O)C1=O`, the growth inhibition was 6% in test [1] (setting [7]); 96% (active) in test [1] (setting [8]); 93.7% (active) in test [1] (at 50.0 µM); -13% in test [2] (setting [7]); 96% (active) in test [2] (setting [8]); 94.2% (active) in test [2] (at 50.0 µM). Moreover, the growth inhibition was 0% in test [3] (setting [7]); 85% (active) in test [3] (setting [8]); 97.2% (active) in test [3] (at 50.0 µM); 6% in test [4] (setting [7]); 95% (active) in test [4] (setting [8]); 88.5% (active) in test [4] (at 50.0 µM). In addition, the growth inhibition in test [5] (setting [7]) is -4%; in test [5] (setting [8]), 96% (active); in test [5] (at 50.0 µM) it was 94.7% (active); in test [6] (setting [7]), 1%; in test [6] (setting [8]), 89% (active); in test [6] (at 50.0 µM) it was 95.5% (active).
Turning to `Cc1ccc(S(=O)(=O)NCCCSCCO)cc1`, the growth inhibition was 6% in test [1] (setting [7]); 45% in test [1] (setting [8]); 80.2% (active) in test [1] (at 50.0 µM); -45% in test [2] (setting [7]); 91% (active) in test [2] (setting [8]); 84.4% (active) in test [2] (at 50.0 µM). The growth inhibition in test [3] (setting [7]) is -12%; in test [3] (setting [8]) it was 25%; in test [3] (at 50.0 µM), 70.4% (active); in test [4] (setting [7]), 9%; in test [4] (setting [8]), 57%; in test [4] (at 50.0 µM) it was 74% (active). Further, the growth inhibition in test [5] (setting [7]) was -11%; in test [5] (setting [8]) it was 63%; in test [5] (at 50.0 µM) it was 74.2% (active); in test [6] (setting [7]) it was -1%; in test [6] (setting [8]) it was 90% (active); in test [6] (at 50.0 µM) it was 54.6%.
Take `C=CCC1(OC(C)=O)CC2C(=O)C(=O)C(C1)N2OC(=O)c1ccccc1` (stereo not given): the growth inhibition in test [1] (setting [7]) was 20%; in test [1] (setting [8]), 95% (active); in test [1] (at 50.0 µM) it was 99% (active); in test [2] (setting [7]) it was 13%; in test [2] (setting [8]), 96% (active); in test [2] (at 50.0 µM), 99.1% (active). Besides, the growth inhibition is 22% in test [3] (setting [7]); 99% (active) in test [3] (setting [8]); 99.3% (active) in test [3] (at 50.0 µM); 9% in test [4] (setting [7]); 94% (active) in test [4] (setting [8]); 98.3% (active) in test [4] (at 50.0 µM). Also, the growth inhibition in test [5] (setting [7]) was -1%; in test [5] (setting [8]) it was 93% (active); in test [5] (at 50.0 µM) it was 98% (active); in test [6] (setting [7]), 10%; in test [6] (setting [8]) it was 98% (active); in test [6] (at 50.0 µM) it was 98.7% (active).
On to `CC(C)C(O)(C(=O)OCN1C(=O)C2C3C=CC(C2C1=O)C1C2C(=O)N(COC(=O)C(O)(C(C)C)C(C)O)C(=O)C2C31)C(C)O` (stereo not given), for which the growth inhibition is 0% in test [1] (setting [7]); -7% in test [1] (setting [8]); 28.5% in test [1] (at 50.0 µM); -2% in test [2] (setting [7]); 11% in test [2] (setting [8]); 52% in test [2] (at 50.0 µM). Further, the growth inhibition in test [3] (setting [7]) is -7%; in test [3] (setting [8]) it was 17%; in test [3] (at 50.0 µM) it was 37.9%; in test [4] (setting [7]), 0%; in test [4] (setting [8]) it was -2%; in test [4] (at 50.0 µM), 18.1%. Besides, the growth inhibition is 5% in test [5] (setting [7]); 9% in test [5] (setting [8]); -2% in test [5] (at 50.0 µM); -3% in test [6] (setting [7]); 2% in test [6] (setting [8]); 30.6% in test [6] (at 50.0 µM).
